# Source: the supplement of paper PMC3334620
# Whole data set: some 33,000 sequences, median “E-score (-0.5 to 0.5)” near -0.054, cut for the highest 2% near 0.35. What follows is part of a selection rich in the highest values, with near analogues and random picks from the rest.
# Target: T1, Stb5 (UniProt P38699)
# T1 sequence: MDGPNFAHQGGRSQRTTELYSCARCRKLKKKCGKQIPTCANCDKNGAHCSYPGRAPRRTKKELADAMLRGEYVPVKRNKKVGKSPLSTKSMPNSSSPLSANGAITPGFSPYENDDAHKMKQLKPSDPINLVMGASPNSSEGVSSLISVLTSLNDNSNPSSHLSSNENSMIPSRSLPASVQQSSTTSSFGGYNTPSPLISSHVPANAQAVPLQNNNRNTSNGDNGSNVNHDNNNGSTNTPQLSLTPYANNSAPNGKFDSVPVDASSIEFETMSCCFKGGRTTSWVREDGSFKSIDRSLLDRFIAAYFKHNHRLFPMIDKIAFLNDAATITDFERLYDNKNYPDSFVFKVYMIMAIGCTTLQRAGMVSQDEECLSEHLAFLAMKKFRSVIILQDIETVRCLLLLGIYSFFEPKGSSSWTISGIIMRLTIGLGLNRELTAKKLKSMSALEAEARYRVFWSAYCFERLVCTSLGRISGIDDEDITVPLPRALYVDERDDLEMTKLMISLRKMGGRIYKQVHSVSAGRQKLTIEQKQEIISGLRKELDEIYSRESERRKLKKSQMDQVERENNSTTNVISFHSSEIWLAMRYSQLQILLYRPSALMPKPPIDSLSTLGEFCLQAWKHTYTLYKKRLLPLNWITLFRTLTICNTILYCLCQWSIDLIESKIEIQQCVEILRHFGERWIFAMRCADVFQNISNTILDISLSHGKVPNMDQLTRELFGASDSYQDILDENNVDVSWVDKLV
# Assay: PBM E-score (8-mer binding enrichment) (E-score (-0.5 to 0.5)); higher = stronger / more preferred TF binding
# Conditions: protein concentration: 200 nM; construct: GST-full length
# Method: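 Universal 'all 10-mer' protein binding microarrays (Agilent AMADID 015681) probed with GST-tagged S. cerevisiae TFs (full-length or DBD) made by in vitro transcription/translation (PURExpress), about 100-200 nM. Bound TF was detected with fluorescent anti-GST. Each ungapped 8-mer (which stands for itself and its reverse complement) is scored by the PBM enrichment score (E-score), a modified Wilcoxon-Mann-Whitney statistic from -0.5 to +0.5, computed with the Universal PBM Analysis Suite. Scale: above 0.35 generally sequence-specific binding.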
row,Sequence,PBM E-score
1,GCCCAAGA,-0.114
2,GCACAGAC,0.0491
3,ACCGCCTC,0.313
4,AATCTCCG,0.423
5,CGCCGACC,0.345
6,CATGCCGA,0.168
7,GCCGGTGA,0.316
8,CGGTCATC,0.135
9,ACCCGTGC,-0.0288
10,CGCGGGAA,0.272
11,ATCGCCGC,0.385
12,CCGGCGGC,0.327
13,GGGCATGA,-0.083
14,ATCCCGAC,0.39
15,AAGGTCCG,0.442
16,CTTCCCGA,0.0298
17,AAAGCGGG,0.297
18,AGGACGTA,-0.182
19,ATACCCCG,0.392
20,CTATCGGA,0.402
21,CGCTGGGC,0.106
22,GGGCCCTA,-0.0134
23,ATTACCCC,0.362
24,ATCGGGGA,0.307
25,CAGACCGC,0.272

row,Sequence,PBM E-score
1,AGCGGGAC,0.303
2,CGTCCCGC,0.2
3,AGCCGCGC,0.173
4,GGGATGAA,0.0485
5,AATTGCCG,0.354
6,AGTTCGGA,0.208
7,ACCGCCCG,0.345
8,CACCGCTA,0.388
9,TCGCCCCA,-0.317
10,AACTAGCA,-0.134
11,ATGGCTTA,-0.119
12,GCGACTCA,-0.156
13,GGGTCCGA,0.332
14,CAGCGGCA,0.198
15,AACGGTGG,0.245
16,CACCGTCA,0.333
17,CAGCGTAA,-0.168
18,AACGGACG,0.224
19,CCCGAGCA,-0.166
20,GAATCCGC,0.0516
21,CCTTTGCG,0.03
22,ATGAGGCA,-0.24
23,AGGACCAA,-0.115
24,AAGGACGG,0.162
25,AAGACCGT,0.382

row,Sequence,PBM E-score
1,CAGCACCG,0.313
2,AACGGAGA,0.247
3,CGCAGTTA,0.359
4,AAATCCCG,0.411
5,ATTGCAGA,-0.201
6,GACCGGCC,0.29
7,AGGTTATA,-0.0254
8,AGCACCGC,0.461
9,CCGCGCGG,0.404
10,CCTTAATA,0.03
11,GTGAAGCA,-0.165
12,ATCGGTGG,0.276
13,CGGGCGGA,0.359
14,ACGCGCCT,0.013
15,CTATCACC,0.216
16,AGACCGTC,0.252
17,ACTCGGGG,0.185
18,ATCGGCAG,0.219
19,CCAACACC,0.119
20,GGAACAGA,-0.104
21,CTGGGGCC,-0.0638
22,AATTCCGA,0.265
23,CAGCGTAG,-0.0828
24,GACCGACC,0.308
25,GTCGGACA,0.385

row,Sequence,PBM E-score
1,GCCCAAAC,-0.0152
2,ACGCCGGG,0.306
3,TCCGTGCA,0.23
4,CTGCCGAC,0.15
5,CTAAGAAC,0.00444
6,AGAGACGG,0.0766
7,GCCCGCTA,0.233
8,GTCTTCCA,-0.125
9,GGTGATAC,0.369
10,AGCGATGC,-0.112
11,CACCGAGG,0.23
12,CTAGCGCC,0.172
13,ATGCCGTC,0.352
14,CTCACCGC,0.164
15,GACCGATC,0.323
16,TGTCGGAA,0.26
17,CGGTGTCA,0.471
18,AAACCCGA,0.395
19,ACCGGCGG,0.403
20,GGGACCCA,-0.0663
21,CACCGGTC,0.337
22,TCCCACAA,0.0012
23,AACCCGCA,0.229
24,ACGACGCG,-0.0646
25,CTGCGGTA,0.254

row,Sequence,PBM E-score
1,CTCGGAGA,0.136
2,GCCGCCCC,0.388
3,CGGGTGTA,0.37
4,AGCGGTTA,0.122
5,AATGAGAG,-0.228
6,ATACCGTG,0.249
7,ACCGGGCA,0.276
8,CGGGGTCA,0.441
9,TAGTCGGA,0.355
10,CCGACCCA,0.369
11,CCCTCTCA,-0.284
12,CGGACTTC,0.374
13,GGGACTAA,0.246
14,CAAAGCCC,0.285
15,CCTCCATC,-0.18
16,AGCGGACC,0.359
17,AACTAGCC,-0.148
18,CTCTTATC,-0.11
19,CGCGGGGA,0.305
20,CCGTCCGC,0.292
21,AAGTGCGA,0.187
22,CTAATCCC,0.354
23,AGGTAACA,-0.111
24,GCTCCGGA,0.368
25,AGAAAGAC,-0.0525

row,Sequence,PBM E-score
1,ACGGGGTG,0.286
2,AAAGTCCG,0.466
3,AAAGCTCG,-0.16
4,CCATTGCG,0.116
5,GAGGCCGC,0.322
6,GCCACCGC,0.335
7,GACCGCGC,0.246
8,CCACCGAC,0.346
9,ATTTATTG,-0.0662
10,GGTGATAA,0.415
11,CCACTACG,-0.0468
12,AAACCTTT,0.0851
13,AATCGGAG,0.263
14,CTGGTGCC,0.0505
15,CGGCGGGA,0.347
16,AGCGGTGG,0.346
17,GCGGTGTA,0.421
18,CGCCGGCC,0.391
19,GAATCCTC,-0.239
20,CCCGCGGG,0.361
21,ACGCTCGC,-0.078
22,CGTTGGAC,-0.0247
23,CGGTCGTC,0.0319
24,GTTCATCA,-0.136
25,GGCTTCTA,-0.04

row,Sequence,PBM E-score
1,CGGTCCGC,0.298
2,GATGCAGC,0.0949
3,GAGCGGCC,0.293
4,AAATACCC,0.279
5,ACCGACAA,0.369
6,CTGATTAC,-0.0945
7,AGGTTGTC,-0.204
8,AAGAAGTA,-0.102
9,TCCACCGA,0.176
10,ATAGCACA,-0.124
11,CTCCGGAG,0.283
12,CGGGGTAA,0.424
13,AAGGCCCG,0.359
14,AGGTCCTA,0.0577
15,CGGAGACA,0.398
16,CCCGGGTC,0.352
17,GGGGACTA,-0.0234
18,AAATTCGA,0.0745
19,CACGGTGC,0.306
20,TATACTCA,-0.245
21,ACATTAGA,-0.214
22,CACCGGGC,0.375
23,ACACGGTA,0.144
24,ATTCCCGC,0.4
25,ATCGTATC,-0.175

row,Sequence,PBM E-score
1,CGGGCCGA,0.327
2,CAGCGGGC,0.224
3,ACGGGAAG,-0.0191
4,CCGCGCGA,0.168
5,AACCCGCC,0.276
6,ACCGGTAA,0.326
7,TCCCGACA,0.291
8,CGCGGTGA,0.359
9,CGCGGTCA,0.21
10,ATACCGTC,0.357
11,ACCCCGGC,0.343
12,CAGCTGTC,-0.31
13,CCATTTAA,-0.073
14,CCCCCCCG,-0.255
15,GATACTCC,0.146
16,GGACGGTA,0.241
17,GGACGGGA,0.1
18,CCCGAACC,0.144
19,AACCTAGC,-0.17
20,GCTTGAAA,-0.11
21,CTGACCGA,-0.0342
22,AGGTCCGA,0.412
23,AAGGATCT,-0.117
24,GAATGAAA,0.0556
25,CGACCTAA,0.017

row,Sequence,PBM E-score
1,AAACTTGT,-0.145
2,ATCTCATA,-0.186
3,GATAGGTA,-0.0734
4,ACCGTCCA,0.242
5,GACACCAA,-0.124
6,GTCCCGAA,0.121
7,CCGACGGC,0.372
8,ATAACGCG,0.0524
9,ATACTATG,-0.0158
10,CCTGAAGG,-0.14
11,AAGAACAT,-0.0596
12,AGGGTCTA,-0.0622
13,CCCGACGC,0.388
14,GCCCCTAC,0.076
15,CGGGCTTA,0.473
16,ATGCGGTA,0.243
17,ACGGCCGT,0.226
18,ACGTCATC,-0.115
19,ATACCTCG,-0.173
